VHR inh color: VHR1 (DUSP3) phosphatase inhibition | P51452 | recombinant VHR phosphatase, colorimetric substrate read-out | inhibition, % at 20 µM | hit rate 0.7% among 50,000 | AID 1992; in the data active = inhibition above about 60%
Target sequence (P51452 whole entry, looked up): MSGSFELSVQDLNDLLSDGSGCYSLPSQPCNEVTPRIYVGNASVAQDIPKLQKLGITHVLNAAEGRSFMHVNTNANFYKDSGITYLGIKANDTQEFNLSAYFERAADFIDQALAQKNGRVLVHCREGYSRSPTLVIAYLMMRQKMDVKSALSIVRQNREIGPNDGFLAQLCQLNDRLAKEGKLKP
A number is an active result. Shown is part of a subset that was picked to be rich in hits.

How did CCOc1cc(C=C2C(=O)NC(=O)NC2=O)ccc1OCc1ccc(Cl)cc1 do in these assays?
VHR inh color: inactive

How did O=C1NC(=S)N(c2ccccc2)C(=O)/C1=C/c1cc(Br)c(O)c(Br)c1 do in these assays?
VHR inh color: inactive

How did O=[N+]([O-])c1cccc(CN2CCN(Cc3cccc(Cl)c3)CC2)c1 do in these assays?
VHR inh color: inactive

Results for CCCN1CCC(=NNC(=O)c2ccccc2O)CC1 ?
VHR inh color: inactive

Results for CCc1ccc(N2C(=O)NC(=O)/C(=C/C=C/c3ccco3)C2=O)cc1 ?
VHR inh color: inactive

What do the screens show for `CC(=O)NC1=NC(=O)/C(=C\c2ccc(-c3ccc(C(=O)O)cc3)o2)S1`?
VHR inh color: inactive

How did CCOC(=O)c1c(NC(=O)Oc2ccccc2)sc2c1CCC(C)C2 (stereo not given) do in these assays?
VHR inh color: inactive

Results for O=C1CC(=O)N(c2cccc(Cl)c2)N1 ?
VHR inh color: 75

Results for CC(C)C1=NN2C(=N)/C(=C/c3cc(Cl)ccc3OCc3ccccc3)C(=O)N=C2S1 ?
VHR inh color: inactive

What do the screens show for `O=C1NC(=O)/C(=C\c2cccc(Cl)c2)S1`?
VHR inh color: inactive

How did Cc1nc2ccccc2n1CCOc1ccc(F)cc1 do in these assays?
VHR inh color: inactive

What do the screens show for `COC(=O)C1=C(C)NC(=O)CC1c1ccc(Cl)c(Cl)c1` (stereo not given)?
VHR inh color: inactive

How did CN1CCC(=NNC(=O)c2cc3ccccc3cc2O)CC1 do in these assays?
VHR inh color: 94

What do the screens show for `O=C(Nc1ccccc1C(F)(F)F)c1ccc(Cl)cc1Cl`?
VHR inh color: inactive

Results for C=CCc1cc(/C=C2/C(=O)NC(=O)N(c3cccc(C)c3)C2=O)cc(OC)c1O ?
VHR inh color: inactive

What do the screens show for `COC(=O)c1ccc(OC(=O)CN2C(=O)c3cccc([N+](=O)[O-])c3C2=O)cc1`?
VHR inh color: inactive

Results for COc1cccc(-c2cc(C(=O)Nc3nc4ccccc4s3)c3ccccc3n2)c1 ?
VHR inh color: 67.9

What do the screens show for `C=CCc1cc(/C=C2\C(=O)NC(=S)N(c3cccc(Br)c3)C2=O)cc(OC)c1O`?
VHR inh color: 77.4

Results for COc1ccc(-c2nc3sc4c(c3c(=O)[nH]2)CCCC4)cc1C ?
VHR inh color: 60.7

Results for C=CCOc1ccc(Cl)cc1/C=C1/C(=N)N2N=C(CCC)SC2=NC1=O ?
VHR inh color: 108

How did COc1ccc(-n2nc3cc(C)c(NC(=O)c4cc(Cl)ccc4OC)cc3n2)cc1 do in these assays?
VHR inh color: 110

What do the screens show for `O=[N+]([O-])c1cccc(S(=O)(=O)NCC2CCCO2)c1` (stereo not given)?
VHR inh color: inactive

How did N#Cc1c(-c2ccc(F)cc2)c(C#N)c2nc3ccccc3n2c1N do in these assays?
VHR inh color: inactive

How did O=C(Nc1ccc(Oc2ccccc2)cc1)c1ccc(Cl)cc1Cl do in these assays?
VHR inh color: inactive

Results for COc1cc(/C=c2\sc3nc4ccccc4n3c2=O)ccc1OC(=O)c1ccc(Cl)cc1 ?
VHR inh color: inactive

What do the screens show for `Cc1ccc(C(=O)Nc2sc3c(c2C(=O)N2CCC(C)CC2)CCCC3)cc1`?
VHR inh color: 87

How did CCOP(C)(=O)CN1CCCCC1 (stereo not given) do in these assays?
VHR inh color: inactive

What do the screens show for `COc1ccc(C2/C(=C(/O)c3ccc(Cl)cc3)C(=O)C(=O)N2C)c(OC)c1` (stereo not given)?
VHR inh color: inactive

Results for COc1cc(/C=C2\C(=O)NC(=S)N(c3cccc(Br)c3)C2=O)cc(Cl)c1O ?
VHR inh color: inactive

How did CC(C)(C)OC(=O)N1CC(O)CC1C(=O)NC1CCCCC1 (stereo not given) do in these assays?
VHR inh color: inactive

Results for c1ccc(NC2=Nc3cccc4cccc2c34)cc1 ?
VHR inh color: inactive

Results for COc1ccc(N(C(C)C(=O)N/N=C/c2cc(C)n(-c3ccccc3C(F)(F)F)c2C)S(C)(=O)=O)cc1 (stereo not given) ?
VHR inh color: inactive

Results for CCc1cc(=O)oc2cc(OCc3cccc(C)c3)ccc12 ?
VHR inh color: inactive

How did Cc1ccc(/C=C2\C(=O)NC(=O)N(c3cccc(Br)c3)C2=O)cc1 do in these assays?
VHR inh color: inactive

What do the screens show for `CCC1(c2ccccc2)C(=O)NC(=O)N(C(=O)c2ccccc2Br)C1=O` (stereo not given)?
VHR inh color: inactive

Results for COc1ccc(Br)cc1C(=O)Nc1cc2nn(-c3ccc(C)cc3)nc2cc1C ?
VHR inh color: inactive

How did O=C1NC(=S)N(c2ccccc2F)C(=O)/C1=C/c1ccc(Sc2ccccc2)o1 do in these assays?
VHR inh color: inactive

Results for S=C(NCC1CCCO1)Nc1ccc(Cl)cc1Cl (stereo not given) ?
VHR inh color: inactive

Results for COc1ccc(OC)c(C=NNC(=O)Cn2nnc3ccccc32)c1 ?
VHR inh color: inactive

How did Nc1cccc(-c2cc(C(=O)O)c3ccccc3n2)c1 do in these assays?
VHR inh color: inactive

How did O=C1CC(c2ccc(F)c(F)c2)c2cc(Br)c3ccccc3c2N1 (stereo not given) do in these assays?
VHR inh color: inactive

What do the screens show for `Cc1ccc(C(=O)Nc2sc3c(c2C(=O)N2CCC(C(N)=O)CC2)CCCC3)cc1`?
VHR inh color: inactive

How did COc1ccc(-c2c(C#N)c(N)n3c(nc4ccccc43)c2C#N)cc1OC do in these assays?
VHR inh color: 69

Results for CCOC(=O)c1ccc(N2C(=O)C3C(C2=O)C2(C)c4ccccc4C3(C)c3ccccc32)cc1 (stereo not given) ?
VHR inh color: inactive

What do the screens show for `O=C(Nc1ccc([N+](=O)[O-])cc1)C1C2C3CCC(C3)C12` (stereo not given)?
VHR inh color: 84

How did O=C(Nc1ccc(F)cc1)Nc1cccc2cccnc12 do in these assays?
VHR inh color: inactive

What do the screens show for `COC(=O)C1C(c2ccccc2)=NN(c2ccccc2)C1C(=O)OC` (stereo not given)?
VHR inh color: inactive

How did Cc1ccc(-n2nc3cc(C)c(NC(=O)c4cc(Cl)ccc4Cl)cc3n2)cc1 do in these assays?
VHR inh color: inactive

Results for COc1ccccc1N=Nc1c(O)[nH]c(=O)[nH]c1=O ?
VHR inh color: inactive

What do the screens show for `COc1ccc(CSCC(=O)NC2CCCCC2)cc1`?
VHR inh color: inactive

Results for CC1=C(C(=O)OCCCc2ccccc2)C(c2ccc(Cl)c(Cl)c2)CC(=O)N1 (stereo not given) ?
VHR inh color: 100

What do the screens show for `S=C(NCCN1CCOCC1)Nc1ccccc1`?
VHR inh color: 98.8

Results for CC(Cc1ccccc1)NC(=O)c1cc2ccccc2o1 (stereo not given) ?
VHR inh color: inactive

What do the screens show for `CCOC(=O)C1=C(C)N=c2s/c(=C\c3ccccn3)c(=O)n2C1c1ccc(OC)c(OC)c1` (stereo not given)?
VHR inh color: inactive

How did Fc1ccc(NC(=S)NCCN2CCOCC2)cc1 do in these assays?
VHR inh color: inactive

Results for CCCC1=NN2C(=N)/C(=C/c3ccccc3C)C(=O)N=C2S1 ?
VHR inh color: inactive

How did CCOC(=O)c1c(NC(=O)c2ccc(OC)c(OC)c2)sc(C(=O)N(CC)CC)c1C do in these assays?
VHR inh color: inactive

What do the screens show for `COc1cc(/C=C2\C(=O)NC(=O)N(c3cccc(Br)c3)C2=O)cc(Cl)c1O`?
VHR inh color: inactive

What do the screens show for `CCOc1cc(C(=O)Nc2sc(C(=O)N(CC)CC)c(C)c2C(=O)OC(C)C)cc(OCC)c1OCC`?
VHR inh color: inactive

How did C=CCN1C(=O)/C(=C\c2ccc(Br)cc2)C(=O)NC1=S do in these assays?
VHR inh color: inactive

What do the screens show for `COc1cccc(N2C(=O)CC(N3CCCCC3)C2=O)c1` (stereo not given)?
VHR inh color: 101

What do the screens show for `O=C1Nc2ccccc2C1=Cc1nc2ccccc2c(=O)n1-c1cccc([N+](=O)[O-])c1`?
VHR inh color: inactive
